# Bioassay records (PubChem BioAssay)
# This is a sample that favours compounds with a hit; in the whole collection about 19% have one here.
# DT40 TDP1 CPT: growth inhibition of DT40 Tdp1-/-;hTDP1 cells with camptothecin (screen for TDP1 inhibitors). Potency, µM (series often up to 46.2 µM), hits mostly inhibitors. AID 686979. chicken DT40 Tdp1-/-;hTDP1 cells + 20 nM CPT, ATP luminescence, 48 h. actives 12% (n = 420,000); also: nearly all actives have a fitted effect of over 55% in size
#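 Chicken DT40 Tdp1-/- cells complemented with human TDP1, 400 cells/well, exposed to compounds plus 20 nM camptothecin for at least 48 h at 37 C; viability read as ATP content by CellTiter-Glo luminescence.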
# HepG2 tox: HepG2 cytotoxicity, counter-screen for TGF-b inhibitors | HepG2 CAGA-GFP viability, ATP luminescence, 18 h | Potency, µM (titrated, usually from 46.1 µM), actives largely listed as cytotoxic | actives 0.76% (n = 410,000) | AID 588856
#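 CellTiter-Glo luminescence gave cytotoxicity after 18 hours at 37 degrees C. The cells were HepG2 CAGA-GFP in 1% FBS DMEM, stimulated with 500 pg/mL TGF-beta after compound addition. %Activity was normalised to no-cell wells (complete cell-killing) and DMSO (no toxicity), and curves were fitted and classified.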
# IL-1B inflam inh: inflammasome signaling inhibition, IL-1 beta readout. THP-1 LPS/ATP IL-1B secretion, AlphaLISA, 16 h; stronger effect = lower value. activity change, % at 57.5 µM. actives 4.7% (n = 360,000). AID 743279; in the data active = activity change below about -50%; inconclusive = mostly about -30% to -49%
#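 Secreted IL-1B measured by AlphaLISA bead assay after 16 h compound exposure of THP-1 cells; compounds (final up to 57.5 uM) added 1 h before LPS (250 ng/mL) and ATP (1.25 mM) stimulation; lower signal means less secretion.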
# TGFb inhibitor: blocks TGF-b signaling. Potency, µM (top dose mostly 46.1 µM), actives largely listed as inhibitors. HepG2 CAGA-GFP TGF-b/SMAD3 reporter, GFP fluorescence, 18 h; TGF-beta stimulated, 500 pg/mL final. actives 1.2% (n = 410,000). AID 588855; also: nearly all actives have a fitted effect of over 65% in size
#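 TGF-beta reporter screen: HEPG2 CAGA-GFP, 1% FBS, 500 pg/mL TGF-beta final, 18 h; per-cell GFP summed per well; curves fitted and categorized by class.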
# TDP1 cell noCPT: qHTS for Inhibitors of human tyrosyl-DNA phosphodiesterase 1 (TDP1): qHTS in cells in absence of CPT; Potency, µM (doses to about 46.2 µM), most hits filed as inhibitors; DT40 Tdp1-/- hTDP1 cells, no CPT, ATP luminescence, 48 h; actives 15% (n = 420,000); also: nearly all actives have a fitted effect of over 55% in size
#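 Compound effects on proliferation are scored in DT40 Tdp1-/-;hTDP1 cells in the absence of CPT. ATP levels (CellTiter-Glo luminescence) are recorded after a ≥48 hr, 37 °C incubation.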
# S-ASM inh: inhibitors of human secretory acid sphingomyelinase; P17405; placental ASM, HMU-PC fluorogenic substrate, 60 min; Potency, µM (highest dose often 57.5 µM), most hits filed as inhibitors; actives 0.006% (n = 340,000); AID 504937
# Target sequence (P17405 47-631 limits assumed): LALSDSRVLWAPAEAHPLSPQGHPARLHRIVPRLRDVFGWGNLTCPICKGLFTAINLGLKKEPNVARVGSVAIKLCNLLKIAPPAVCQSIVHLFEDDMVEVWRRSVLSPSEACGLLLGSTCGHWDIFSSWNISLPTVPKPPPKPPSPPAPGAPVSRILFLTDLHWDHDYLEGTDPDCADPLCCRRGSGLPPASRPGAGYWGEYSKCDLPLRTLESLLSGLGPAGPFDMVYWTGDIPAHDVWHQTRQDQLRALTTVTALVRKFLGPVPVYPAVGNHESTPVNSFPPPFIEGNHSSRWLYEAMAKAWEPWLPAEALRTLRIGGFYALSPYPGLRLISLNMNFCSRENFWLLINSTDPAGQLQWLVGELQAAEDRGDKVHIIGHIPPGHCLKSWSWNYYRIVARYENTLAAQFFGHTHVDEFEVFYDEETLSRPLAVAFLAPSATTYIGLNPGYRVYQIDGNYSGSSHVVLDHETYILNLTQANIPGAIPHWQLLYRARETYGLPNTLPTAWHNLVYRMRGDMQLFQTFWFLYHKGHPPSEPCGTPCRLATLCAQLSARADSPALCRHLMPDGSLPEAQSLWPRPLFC
#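 qHTS format. ASM enzyme prepared from human placenta hydrolyses the fluorogenic substrate HMU-PC0 (9 uM final) over 60 min at 37 °C after a 10 min compound preincubation.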
# Hits are given with their value; n = inactive; u = inconclusive; x = not tested or not shown; [ ] = another dose, or the depositor's remark. Unless noted, calls follow the shape of the dose curve; as a rule, active = well fitted curve in the direction sought with a large enough effect; inconclusive = small, poorly fitted or top-dose-only effect, or another doubt; inactive = no such curve, though single readings can be large; an effect the other way counts as inactive or inconclusive.
SMILES,DT40 TDP1 CPT,HepG2 tox,IL-1B inflam inh,TGFb inhibitor,TDP1 cell noCPT,S-ASM inh
[N-]=[N+]=NCCN1CCC(O)CCC1=O (stereo unspecified),n,n,n,n,n,n
COc1ccc(C(=O)N/N=C/C23CC[C@@H](O)CC2(O)CC[C@@H]2[C@@H]3CCC3(C)C(C4=CC(=O)OC4)CCC23O)cc1 (stereo partly specified),n,n,-70.6,n,n,n
O=C(O)c1ccc(NC(=O)N2C[C@H]3C[C@@H](C2)c2cccc(=O)n2C3)cc1,n[9.04 µM],n,n,n,n[9.04 µM],n
COc1ccc2c(c1)C1OCCNC1CC2 (stereo unspecified),n,n,n,n,n,x
O=[N+]([O-])c1ccc(C(=Nc2ccccc2)N2CC2)cc1,8.2µM,n,n,n,14.6µM,n
CC12CC[C@H]3[C@@H](CCC4(O)C[C@H](O)CCC34/C=N/NC(=O)c3ccccc3F)C1(O)CCC2C1=CC(=O)OC1 (stereo partly specified),n,n,n,n,n,n
CCOC(=O)CC1c2ccccc2-n2nncc2CN1Cc1ccc(OC)cc1 (stereo unspecified),u,n,n,n,u,n
c1ccc2sc(C3(NCC4CC4)CCCCC3)cc2c1,16µM,x,x,x,13µM,x
CC1(C)S[C@@H]2[C@H](N3C(=O)C(c4ccccc4)NC3(C)C)C(=O)N2[C@H]1C(=O)O (stereo partly specified),n,x,x,x,n,x
CCc1ccc(OCC(=O)Nc2cc3oc4ccccc4c3cc2OC)cc1,u,n,x,n,u,x
O=c1c2ccccc2nc(/C=C/c2ccc(O)cc2)n1-c1cccc(O)c1,u,n,n,n,u,n
O=C(c1ccc2c(c1)N(Cc1c(F)cccc1Cl)C(=O)c1ccccc1S2)N1CCC2(CC1)OCCO2,u,n,x,n,23µM,x
COc1ccc(CN2C(=O)NC(=O)/C(=C\c3ccco3)C2=O)cc1,u,n,n,n,u,n
CC(=O)C1CCC2C3C(N4CC4)CC4=CC(=O)CCC4(C)C3CCC12C (stereo unspecified),3.66µM,n,n,n,4.61µM,n
C[C@]12CCC3C(CC[C@]4(O)C[C@@H](O)CC[C@]34C=O)[C@@]1(O)CC[C@@H]2C1=CC(=O)OC1 (stereo partly specified),9.44µM,x,x,x,5.96µM,x
CC(=O)N1CCN(c2ccc(OCC3CO[C@@](Cn4ccnc4)(c4ccc(Cl)cc4Cl)O3)cc2)CC1 (stereo partly specified),7.3µM,x,x,x,6.5µM,x
Cc1ccc2ccccc2c1NC(=O)CNC1CCCCC1,n,n,n,n,u,n
CC(OC(=O)c1cn(C)c2ccccc12)C(=O)N1CCCC1 (stereo unspecified),n,n,n,u,n,n
C[C@]12Cc3nonc3C[C@@H]1CC[C@@H]1[C@@H]2CC[C@@]2(C)[C@H]1CC[C@]2(C)O,n,x,x,x,u,x
COc1cc2[nH]c(=O)n(-c3ccccc3)c(=O)c2cc1OC,n,n,n,n,n,n
c1ccc(NC2=Nc3ccccc3CC2)cc1,n,n,n,n,u,n
O=c1c2ccccc2nc(/C=C/c2ccc(O)cc2)n1-c1ccc(O)cc1,u,n,n,n,u,n
O=C(NCc1ccc2c(c1)CCN2C(=O)c1ccccc1)Nc1cccc(C(F)(F)F)c1,14.6µM,n,x,2.82µM,u,x
COC[C@]12CN(C=O)C3C4C(OC)C1[C@@]3(C1CC3(O)C(OC)C(O)C4(OC(C)=O)C1C3OC(=O)c1ccccc1)[C@@H](OC)CC2O (stereo partly specified),n,x,x,x,n,x
C[C@@H]([C@H](O)c1ccccc1)N(C)C,n,x,x,x,n,x
